HT1080NT lethal = kills 2HG-producing HT-1080-NT fibrosarcoma cells. HT-1080-NT fibrosarcoma viability, CellTiter-Glo ATP luminescence, 48 h. Potency, µM (highest dose often 46.1 µM), hits mostly cytotoxic. hit rate 1.6% among 360,000. AID 686970;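 also: NT is the 2HG producing partner of a matched IDH1 knockdown line; nearly all actives have a fitted effect of over 55% in size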
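A 48-hour cytotoxicity screen used HT-1080-NT cells plated 2 hours before compound delivery. ATP-based CellTiter-Glo luminescence measured viability, normalized to DMSO and no-cell controls.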
IL-1B inflam inh = blocks inflammasome-driven IL-1 beta release | AID 743279 | activity change, % at 57.5 µM | hit rate 4.7% among 360,000 | THP-1 LPS/ATP IL-1B secretion, AlphaLISA, 16 h; stronger effect = lower value; in the data active = activity change below about -50%; inconclusive = mostly about -30% to -49%
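THP-1 cells pretreated 1 hr with compounds (up to 57.5 uM final), then stimulated with LPS (250 ng/mL final) plus ATP (1.25 mM final); secreted IL-1B measured by AlphaLISA after 16 hr, decreased signal indicating inhibition.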
HT1080 IDH1KD tx = HT-1080 IDH1 knockdown cell toxicity (counter line); HT-1080 IDH1 knockdown viability, ATP luminescence, 48 h; Potency, µM (series often up to 46.1 µM), usual class: cytotoxic; hit rate 2% among 360,000
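CellTiter-Glo luminescence after 48 h compound exposure at 37 degrees C of IDH1-knockdown HT-1080 cells in 5% FBS RPMI. %Activity scaled between DMSO wells and cell-free media wells, with curves fitted and assigned curve classes.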
12-LOX inh = blocks human arachidonate 12S-lipoxygenase; P18054; purified 12hLO, xylenol orange hydroperoxide absorbance; Potency, µM (top dose mostly 108 µM), hits mostly inhibitors; hit rate 1.1% among 580,000
Target sequence (P18054 whole entry, looked up): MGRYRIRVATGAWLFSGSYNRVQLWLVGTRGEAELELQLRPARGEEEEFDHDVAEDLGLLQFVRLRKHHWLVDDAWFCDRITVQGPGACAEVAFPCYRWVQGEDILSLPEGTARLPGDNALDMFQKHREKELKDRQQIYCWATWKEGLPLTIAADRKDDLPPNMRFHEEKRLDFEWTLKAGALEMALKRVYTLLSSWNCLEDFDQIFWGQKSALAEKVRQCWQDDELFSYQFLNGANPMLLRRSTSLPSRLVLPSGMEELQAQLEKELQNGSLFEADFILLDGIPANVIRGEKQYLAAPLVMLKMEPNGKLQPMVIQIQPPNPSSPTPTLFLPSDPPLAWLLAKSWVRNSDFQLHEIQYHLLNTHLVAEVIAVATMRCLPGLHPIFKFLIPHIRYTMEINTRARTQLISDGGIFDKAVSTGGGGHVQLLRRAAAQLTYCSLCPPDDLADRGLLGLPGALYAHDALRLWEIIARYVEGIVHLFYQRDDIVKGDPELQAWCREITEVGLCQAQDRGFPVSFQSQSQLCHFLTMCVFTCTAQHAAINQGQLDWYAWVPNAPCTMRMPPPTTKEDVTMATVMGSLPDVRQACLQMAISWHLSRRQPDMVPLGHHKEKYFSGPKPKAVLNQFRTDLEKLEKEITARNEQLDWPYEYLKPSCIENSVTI
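Hydroperoxide product was detected by ferrous iron/xylenol orange as the 573 to 405 nm absorbance ratio. Arachidonic acid at 40 uM (final) was turned over for 30 min at room temperature by 150 nM human 12hLO, pH 7.0 Hepes buffer, after 15 min compound preincubation.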
DT40 TDP1 no CPT = qHTS for Inhibitors of human tyrosyl-DNA phosphodiesterase 1 (TDP1): qHTS in cells in absence of CPT; DT40 Tdp1-/- hTDP1 cells, no CPT, ATP luminescence, 48 h; Potency, µM (highest dose often 46.2 µM), hits mostly inhibitors; hit rate 15% among 420,000; also: nearly all actives have a fitted effect of over 55% in size
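Growth kinetics read by CellTiter-Glo luminescence after ≥48 hr at 37 °C. Cells: DT40 Tdp1-/- stably carrying human TDP1, 400 per well, compound exposure in the absence of CPT (DMSO vehicle).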
TDP1 cell CPT = growth inhibition of DT40 Tdp1-/-;hTDP1 cells with camptothecin (screen for TDP1 inhibitors); chicken DT40 Tdp1-/-;hTDP1 cells + 20 nM CPT, ATP luminescence, 48 h; Potency, µM (series often up to 46.2 µM), usual class: inhibitors; hit rate 12% among 420,000; AID 686979; also: nearly all actives have a fitted effect of over 55% in size
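Chicken DT40 Tdp1-/- cells complemented with human TDP1, 400 cells/well, exposed to compounds plus 20 nM camptothecin for at least 48 h at 37 C; viability read as ATP content by CellTiter-Glo luminescence.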
Numbers stand for hits; n = inactive; u = inconclusive; x = no result shown; [ ] = dose if it differs, or a comment. Only a selection was taken, and hits are over-represented in it overall. Unless noted, calls follow the shape of the dose curve; as a rule, active = well fitted curve in the direction sought with a large enough effect; inconclusive = small, poorly fitted or top-dose-only effect, or another doubt; inactive = no such curve, though single readings can be large; an effect the other way counts as inactive or inconclusive.

SMILES | HT1080NT lethal | IL-1B inflam inh | HT1080 IDH1KD tx | 12-LOX inh | DT40 TDP1 no CPT | TDP1 cell CPT
CN(CC(=O)Nc1ccc(Cl)cc1C(F)(F)F)C1CCc2ccccc21 (stereo unspecified) | x | x | x | n | x | x
CC1(C)CCC[C@]2(C)[C@H]3Cc4cc(O)ccc4O[C@]3(C)CC[C@@H]12 | u | n | u | u | u | 18µM
CC1CCc2cc(F)cc3c(O)c(C(=O)NCCN(C)C)c(=O)n1c23 (stereo unspecified) | u | u | n | n | 18µM | 21µM
Cc1cccc(C(N)=O)n1 | x | x | x | n | x | x
CC(C)NC(=O)OC[C@@H]1CSCCS(=O)(=O)N1 | x | x | x | n | x | x
Cc1cccc(NS(=O)(=O)c2ccc3c(c2)CCCN3C(=O)C2CCC2)c1C | x | x | x | n | u | 21µM
CCCOc1ccc(CNC(=O)Cn2c(=O)oc3ccccc32)cc1 | n | n | n | n | u | u
CCC(C)Nc1nc(-c2cccc(OC)c2O)nc2ccccc12 (stereo unspecified) | u | -74 | u | u | u | u
CC(C)(O)C(=O)NNC(=S)Nc1cccc(C(F)(F)F)c1 | n | n | n | n | n | n
COc1cc(C2=NOC(C(=O)Nc3ccc(OC(F)(F)F)cc3)C2)cc(OC)c1OC (stereo unspecified) | x | x | x | n | x | x
COc1ccc(Sc2nnc(Cc3ccccc3)c3ccccc23)cc1 | n | x | u | u | u | u
C[N+]1(CC2COC(c3ccccc3)(C3CCCCC3)O2)CCCCC1 (stereo unspecified) | x | x | x | u | 5.96µM | n
Cc1[nH]n(-c2ccccc2)c(=O)c1/C=N/NC(=O)c1ccccc1F | u | n | u | n | 5.2µM | 6.5µM
COc1ccccc1-c1nnc(SCc2ccccn2)n1C | n | n | n | n | n | n
CCc1cccc(NC(=O)c2cc(-c3ccc[nH]3)n[nH]2)c1 | x | x | x | 22µM | x | x
COc1cc2nc(NCCCN3CCN(C)CC3)n3nc(-c4ccccc4)nc3c2cc1OC | 16µM | -110 | u | n | u | u
C#CCSc1nccc(-c2nn(-c3ccc(C)cc3)ccc2=O)n1 | n | n | n | u | 25.9µM | u
O=C(c1ccncc1)N(c1ccc2oc3c(c2c1)CCCC3)S(=O)(=O)c1ccc(F)cc1 | n | -138 | u | n | u | u
O=Cc1cn(-c2ccccc2)nc1-c1ccc(F)cc1 | n | n | n | n | 21µM | u
COc1ccc(N2CCN(c3cc(C)nc4ccc(OC)cc34)CC2)cc1 | n | n | u | u | 23µM | 15µM
CCOc1cc(C(=S)N2CCCCC2)ccc1OS(=O)(=O)c1ccc(Cl)cc1 | n | n | n | n | 23µM | 16µM
COc1ccc(CNC(=O)c2scnc2C)cc1OC | x | x | x | n | x | x
CCCCN(CC)CCNC(=O)c1ccc2c(Cl)c3c(nc2c1)CCC3 | 21µM | u | 23µM | n | 16µM | u
CCc1nc2c(OCc3ccc(F)c(F)c3)cccn2c1N(C)C(=O)c1ccc(C)cc1 | n | n | n | u | 9.2µM | 23µM
CC(=O)Cc1nsc(NC(=O)c2cccs2)n1 | n | n | n | n | 23µM | u
COc1ccc(C=O)cc1C1=CC(=O)C[C@H](c2ccc(Cl)cc2)C1 | u | n | u | n | u | u
COc1ccccc1-c1noc(CCC(=O)Nc2cccc(C)c2)n1 | n | n | n | u | u | u

Screens as filed in PubChem.
